SMARCA2 act = SMARCA2 (BRM) function activators, primary screen, cell-based, luminescence, high throughput; MG213 cells, MMTV-luciferase reporter, dexamethasone, overnight; activation, % at 9.1 µM; AID 652017, 2013; 1% of 370,000 active; in the data active means activation above about 7.8%;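 further: 0% = vehicle wells and 100% = reference activator wells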
ssDAF12 agonist = S. stercoralis DAF-12 nuclear receptor activators, primary screen, cell-based, luminescence, HEK293, GRIP1 co-expression, lit1-tk-luc. AID 652126, 2013. HEK293 ssDAF-12/GRIP1 lit1-tk-luc reporter; % of 3 µM dafachronic acid response. activation, % at 6.8 µM. Nuclear hormone receptor DAF-12 (Strongyloides stercoralis). 1% of 370,000 active;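 active means activation above the mean over all tested compounds plus 3 SD, cut at about 0.9% in these data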;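 further: 0% = DMSO-only wells and 100% = 3 µM delta7-dafachronic acid wells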
hgDAF12 agonist = H. glycines DAF-12 receptor agonists, primary screen, cell-based, luminescence, HEK293, GAL4 fusion, UAS-luciferase; 1.8% of 370,000 active; Nuclear hormone receptor DAF-12 (Heterodera glycines), GAL4 fusion; HEK293 GAL4-hgDAF12 UAS-luciferase reporter, agonist luminescence; normalized to butyrate control; activation, % at 6.8 µM;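 active means activation above a cutoff set at the mean of all screened compounds plus 3 SD, cut at about 10% in these data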;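 further: 0% = DMSO wells and 100% = sodium butyrate wells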
hcDAF-12 act = H. contortus DAF-12 nuclear receptor activators, primary screen, cell-based, luminescence, HEK293, lit1-tk-luc reporter; HEK293 hcDAF-12 lit1-tk-luc reporter; 0% DMSO, 100% Δ7-dafachronic acid; AID 652067, 2013; 1.4% of 370,000 active; activation, % at 6.8 µM;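 active means activation above the mean of all tested compounds plus 3 SD, cut at about 5.5% in these data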;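 further: 100% = response to 3 µM Δ7-dafachronic acid high control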
DAX1 inh-1 = DAX1 (NR0B1) inhibitors, primary screen, cell-based, HEK293, Gal4-DAX1, luciferase luminescence; Nuclear receptor subfamily 0 group B member 1 (Homo sapiens), P51843; HEK293 Gal4-DAX1 luciferase reporter; inhibition, % at 6.75 µM; 0.99% of 340,000 active;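 active means inhibition above the mean over all tested compounds plus 3 SD, cut at about 4.2% in these data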;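 further: 0% = DAX1-transfected cells with DMSO and 100% = empty-vector control cells with DMSO; inhibition shows as a rise in luminescence from relieved DAX1 repression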
Target sequence (P51843 207-470 limits assumed): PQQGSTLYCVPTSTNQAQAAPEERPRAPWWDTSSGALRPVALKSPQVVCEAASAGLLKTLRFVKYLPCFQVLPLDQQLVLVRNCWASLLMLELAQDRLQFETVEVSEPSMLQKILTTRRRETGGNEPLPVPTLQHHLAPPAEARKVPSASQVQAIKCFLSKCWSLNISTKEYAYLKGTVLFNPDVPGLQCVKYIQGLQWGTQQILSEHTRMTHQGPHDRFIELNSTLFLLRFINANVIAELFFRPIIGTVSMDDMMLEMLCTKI
DAX1 inh-2 = DAX1 (NR0B1) inhibitors on StAR promoter, primary screen, cell-based, luminescence, SF-1 (NR5A1), full-length DAX-1. 1.1% of 370,000 active. inhibition, % at 6.8 µM. HEK293T StAR-luciferase reporter, SF-1/DAX-1 repression relief;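 active means inhibition above the mean over all tested compounds plus 3 SD, cut at about 3.6% in these data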;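 further: 0% = DAX-1 cells with DMSO and 100% = cells lacking DAX-1 with DMSO; higher inhibition means more luminescence from relief of DAX-1 repression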
LXR ag = LXR agonists, Gal4 luciferase reporter, confirmation, counter-screen for hcDAF-12 agonist project, cell-based, luminescence, HEK293, H. contortus campaign; activation, % at 6.8 µM; shares compounds with hcDAF-12 act; 3,400 tested, under 10 active; HEK293 Gal4-LXR tk-luc reporter, 24 h; normalized: DMSO 0%, positive control 100%;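 active means mean percent activation of the reporter above a cutoff set as the average over tested compounds plus their standard deviation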
hcDAF12 ag = H. contortus DAF-12 receptor agonists, confirmation, cell-based, luminescence, HEK293, lit1-tk-luc, triplicate; 61% of 3,400 active; HEK293 hcDAF-12 lit1-tk-luc reporter; % of Δ7-dafachronic acid response; shares compounds with hcDAF-12 act; activation, % at 6.8 µM;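 active means mean activation across triplicate tests above the threshold derived from the earlier primary screen, cut at about 5.5% in these data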;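 further: 0% = DMSO only wells and 100% = 3 µM Δ7-dafachronic acid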
hgDAF12 conf = H. glycines DAF-12 receptor agonists, confirmation, cell-based, luminescence, HEK293, GAL4-LBD fusion; activation, % at 6.8 µM; shares compounds with hgDAF12 agonist; 80% of 3,300 active; AID 743050, 2013; HEK293 GAL4-hgDAF12 luciferase reporter, agonist mode; percent of butyrate response;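 active means mean activation over triplicate wells above the hit cutoff derived from the earlier primary screen, cut at about 11% in these data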;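 further: 0% = DMSO low control and 100% = 2 mM sodium butyrate high control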
LXRb DAF12 ctr = LXR agonists, Gal4 luciferase reporter, confirmation, counter-screen for hgDAF-12 agonist project, cell-based, luminescence, HEK293, H. glycines campaign | AID 743051, 2013 | 3,300 tested, under 10 active | activation, % at 6.8 µM | 24 h | shares compounds with hgDAF12 agonist;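 active means mean activation of the triplicate above a set limit carried over from the primary screen, none filed active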
Active calls of the source: *; · = not tested or not shown. Sampled rows, rich in hits. Any-hit rate of the full collection: about 4.8%.

SMILES	SMARCA2 act	ssDAF12 agonist	hgDAF12 agonist	hcDAF-12 act	DAX1 inh-1	DAX1 inh-2	LXR ag	hcDAF12 ag	hgDAF12 conf	LXRb DAF12 ctr
Cc1ccc(C(=O)O/N=C(\N)c2ccc(Br)cc2)cc1	2.6	-0.6	3.3	0.0	-1.5	0.5	·	·	·	·
O=C(NC(=S)NCC1CCCO1)c1ccccc1Br (stereo not given)	-2.7	-1.2	0.7	-0.9	-0.1	-0.3	·	·	·	·
CC1(C(=O)NS(=O)(=O)C2CC2)CCN(C(=O)c2cc(F)cc(F)c2)C1 (stereo not given)	-0.3	-1.4	-0.7	-0.8	·	1.2	·	·	·	·
O=C(N/N=C/c1cccc2ccccc12)c1cccs1	0.0	0.8	16.5*	8.2*	4.5*	3.0	0.8	7.3*	16.0*	0.7
CN1OC[C@@H]2CN(C(=S)Nc3ccc(C#N)cc3)[C@H](c3ccc(N4CCCCC4)cc3)C[C@@H]21	-3.7	-1.1	-1.5	1.2	·	1.4	·	·	·	·
CN(C)S(=O)(=O)c1ccc(C(=O)OCCN=C2NS(=O)(=O)c3ccccc32)cc1	-1.9	-1.2	0.9	0.4	-0.2	1.2	·	·	·	·
COc1ccc2oc(C(=O)c3ccccc3)c(N)c2c1	6.0	0.9	15.2*	7.4*	·	3.5	1.7	6.7*	20.1*	0.9
Clc1ccc(-c2nc3nc4ccccc4nc3n2Cc2ccco2)cc1	3.0	1.1*	14.1*	8.4*	3.5	3.1	0.6	5.8*	7.3	0.2
CC[n+]1c(/C=C/c2ccc(OC)c(OC)c2)ccc2ccccc21	5.0	1.1*	16.8*	9.3*	4.4*	3.4	1.1	9.7*	17.7*	0.9
O=C(c1cc(-c2ccc(Cl)cc2Cl)on1)N1CCCCCC1	1.7	0.3	16.0*	8.8*	3.7	3.3	2.0	8.3*	18.2*	0.8
CC(C)n1cnc2cc(NCc3nc4ccccc4n3C)ccc21	3.0	-0.6	14.2*	6.7*	1.0	2.4	1.2	6.1*	11.2*	0.7
Cc1occc1C(=O)Nc1cccc2ccccc12	2.6	1.1*	17.0*	6.7*	3.6	3.8*	0.9	5.9*	20.8*	0.7
O=C(NCCCN1CCOCC1)c1cc(-c2ccc3c(c2)OCO3)nc2ccccc12	-2.0	-1.8	0.1	0.9	-1.0	-0.4	·	·	·	·
COc1ccc2nc(NC(=O)CSc3nnc(N)s3)sc2c1	-1.2	-1.4	-1.5	0.3	-0.8	0.7	·	·	·	·
O=C(c1cc(-c2ccc(O)cc2)on1)N1CCCCCC1	0.8	0.1	13.7*	6.8*	5.1*	2.5	0.7	3.5	16.7*	0.7
CCOc1ccc(/C=C(\C#N)C(=O)NC2CC2)c(OCC)c1	-5.6	-2.0	-0.9	-2.0	-0.5	-0.4	·	·	·	·
Cc1ccnc(NC(=O)c2cc3cc(F)ccc3s2)c1	5.7	2.4*	21.9*	9.9*	2.4	3.3	1.6	8.4*	19.2*	1.1
COC(=O)CSc1nc2cc(OC)ccc2cc1C#N	3.8	-0.4	15.2*	8.2*	4.3*	3.8*	1.5	7.8*	23.1*	0.9
Cc1nc2nc(-c3cccs3)[nH]c2cc1Br	6.5	1.0*	22.7*	8.9*	2.7	1.3	1.5	8.3*	21.6*	1.0
Cc1ccc(S(=O)(=O)NNC(=O)c2ccncc2)cc1[N+](=O)[O-]	0.4	-0.6	-0.1	1.0	0.1	0.0	·	·	·	·
O=[N+]([O-])c1ccc2nc(-c3ccc(Cl)cc3)[nH]c2c1	-0.1	1.2*	21.8*	9.9*	3.6	4.1*	1.2	5.9*	20.1*	0.9
O=C(N/N=C/c1c[nH]c2ccccc12)c1ccc2c(c1)OCCO2	0.0	1.7*	18.4*	13.1*	3.1	1.3	1.2	7.0*	23.5*	0.9
Nc1c(C(=O)NCC(O)c2ccccc2)cnn1-c1ccccc1 (stereo not given)	4.6	-0.2	18.1*	6.6*	·	3.5	0.7	6.2*	14.3*	0.3
CCOc1cc(OCC)cc(C(=O)N2CCC[C@H]2C(=O)N2CCC[C@H]2C(=O)NCc2cccc(OC)c2)c1	-6.3	-0.3	0.5	2.2	·	-0.6	·	·	·	·
CCNC(=O)c1ccccc1SCC(=O)Nc1ccc(F)cc1	-3.2	-1.1	2.0	0.3	0.3	0.4	·	·	·	·
Cc1cc2ncc(-c3ccccc3)nc2cc1C	2.5	1.7*	18.5*	14.0*	5.0*	3.3	2.0	11.4*	23.0*	1.3
CC(C)C(=O)Nc1cccc(-c2cn3ccsc3n2)c1	3.1	-1.1	3.5	-1.0	-1.1	-0.2	·	·	·	·
CC(C)(C)C(=O)Nc1nc(-c2ccc3c(c2)OCO3)cs1	6.1	-0.5	10.4	0.8	3.6	1.4	·	·	·	·
COc1cccc2nc3cc(C)c(C)cc3nc12	7.0	0.7	18.0*	7.5*	-0.8	1.9	1.4	12.4*	18.4*	1.1
C/C(=N/NC(=O)c1cnccn1)c1cccs1	6.2	0.0	7.4	4.3	1.7	1.3	·	·	·	·

Compound activity as filed in PubChem BioAssay.
